Experimental data as given in the supplement of paper PMC11624193, “Coupling cellular drug-target engagement to downstream pharmacology with CeTEAM” (Nature Communications, 2024).
Structures can show the parent of a compound that is named as a salt.

target: PARP1 L713F-nLuc biosensor (HCT116) (UniProt P09874); test: PARP1 L713F-nLuc/akaLuc ratio relative to DMSO control (biosensor stabilization) (fold change); higher = more PARP1 biosensor stabilization (target engagement / stabilizer), active = hit call of the paper; details: stock concentration (mM; final µM = stock mM x 1): 10; 24 h
Sequence (P09874 whole entry L713F, looked up): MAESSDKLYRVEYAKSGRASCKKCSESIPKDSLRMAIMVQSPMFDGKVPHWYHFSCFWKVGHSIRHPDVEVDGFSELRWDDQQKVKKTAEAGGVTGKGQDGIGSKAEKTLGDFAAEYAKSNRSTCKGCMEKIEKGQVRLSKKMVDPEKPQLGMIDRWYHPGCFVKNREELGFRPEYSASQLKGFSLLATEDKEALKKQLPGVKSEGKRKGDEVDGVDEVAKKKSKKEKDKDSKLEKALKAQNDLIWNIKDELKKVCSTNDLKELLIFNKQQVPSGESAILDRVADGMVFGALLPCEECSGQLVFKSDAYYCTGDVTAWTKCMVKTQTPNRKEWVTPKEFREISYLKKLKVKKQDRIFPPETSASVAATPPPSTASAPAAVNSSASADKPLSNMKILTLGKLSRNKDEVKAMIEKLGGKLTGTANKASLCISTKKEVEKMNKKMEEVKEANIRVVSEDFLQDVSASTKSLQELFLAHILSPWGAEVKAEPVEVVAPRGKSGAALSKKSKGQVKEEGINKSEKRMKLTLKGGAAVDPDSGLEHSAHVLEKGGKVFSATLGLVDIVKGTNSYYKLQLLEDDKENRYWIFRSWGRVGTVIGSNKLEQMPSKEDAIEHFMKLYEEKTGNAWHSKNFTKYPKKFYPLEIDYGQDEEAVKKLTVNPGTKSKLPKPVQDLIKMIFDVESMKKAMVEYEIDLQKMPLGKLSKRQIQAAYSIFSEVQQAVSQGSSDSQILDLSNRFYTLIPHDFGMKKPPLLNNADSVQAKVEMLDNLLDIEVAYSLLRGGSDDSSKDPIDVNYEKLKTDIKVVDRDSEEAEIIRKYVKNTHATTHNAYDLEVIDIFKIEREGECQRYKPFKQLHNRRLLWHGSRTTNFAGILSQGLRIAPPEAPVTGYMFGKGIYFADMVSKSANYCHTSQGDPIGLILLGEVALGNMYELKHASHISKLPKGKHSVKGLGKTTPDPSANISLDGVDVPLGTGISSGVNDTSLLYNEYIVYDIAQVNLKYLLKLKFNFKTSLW

Row | Structure (SMILES) | PARP1 L713F-nLuc/akaLuc ratio
1 | O=C(COc1cccc2c(=O)[nH]ccc12)c1ccccc1 | 1.08 (inactive)
2 | CCn1c(C(=O)N(C2CC2)C2CC2)cc2c3c(ncn3C)c(Nc3cc(C)n(C)n3)nc21 | 1.01 (inactive)
3 | C=C1CCC[C@]2(C)C=C3OC(=O)C(C)=C3C[C@@H]12 [Atractylenolide I] | 0.934 (inactive)
4 | CCOC(=O)NCCCC(=O)NCCc1ccccc1 [Santacruzamate A] | 0.97 (inactive)
5 | CCCC(CCC)C(=O)O [Valproic acid (sodium salt)] | 0.704 (inactive)
6 | O=C(c1cccc(Br)c1)N1CCC(N2CCCC2)CC1 | 0.886 (inactive)
7 | O=C(O)c1cnn(-c2nc3cc(OC(F)(F)F)c(Cl)cc3[nH]2)c1 | 0.757 (inactive)
8 | COC(=O)c1ccc(OC(=O)CCCCCCC(=O)NO)cc1 [Remetinostat] | 1.25 (inactive)
9 | Cc1ccc(Oc2nc3cc(-c4ccc(-c5ccccc5)cc4)c(Cl)cc3[nH]2)cc1C(=O)O | 0.635 (inactive)
10 | N#Cc1cc(F)cc(Oc2ccc(S(=O)(=O)C(F)F)c3c2CC(F)(F)C3O)c1 (racemic) | 0.759 (inactive)
11 | CCN(CC)Cc1cc(Nc2ccnc3cc(Cl)ccc23)ccc1O [Amodiaquine (dihydrochloride dihydrate)] | 0.819 (inactive)
12 | Cc1nc(C(=O)NCC(=O)O)c(O)c2ccc(Oc3ccccc3)cc12 [Roxadustat] | 1.02 (inactive)
13 | Cn1ncc(NC(=O)c2nc(-c3c(F)cccc3F)sc2N)c1N1CC[C@@H](N)[C@H](F)CC1 | 0.793 (inactive)
14 | CO[C@H]1CNC[C@@H](OCC2CCC(F)(F)CC2)[C@@H]1Nc1ncc(-c2cncc(C)c2)c2cc(C)c(=O)[nH]c12 | 1.63 (inactive)
15 | CCCCOc1ccc(CC(=O)NO)cc1 [Bufexamac] | 1.03 (inactive)
16 | CO[C@@H](C(=O)N1Cc2[nH]nc(NC(=O)c3ccc(N4CCN(C)CC4)cc3)c2C1)c1ccccc1 [Danusertib] | 0.752 (inactive)
17 | Nc1nc2[nH]cnc2c(=S)[nH]1 [Thioguanine] | 1.03 (inactive)
18 | CNC(=O)c1cc(COc2nnc(Nc3ccc(Cl)cc3)c3ccoc23)ccn1 [Telatinib] | 1.17 (inactive)
19 | Nc1nc(Cl)nc2c1ncn2[C@@H]1O[C@H](CO)[C@@H](O)[C@@H]1F [Clofarabine] | 0.577 (inactive)
20 | N#Cc1cc(F)cc(Oc2ccc(S(=O)(=O)C(F)F)c3c2CC(F)(F)[C@H]3O)c1 | 0.774 (inactive)
21 | O[C@@H]1CO[C@H]2[C@@H]1OC[C@H]2Oc1nc2nc(-c3ccc(-c4ccccc4)cc3)c(Cl)cc2[nH]1 | 0.439 (inactive)
22 | O=C(c1ccc(OCCN2CCCCC2)cc1)c1c(-c2ccc(O)cc2)sc2cc(O)ccc12 [Raloxifene HCl] | 0.932 (inactive)
23 | CC(C)(C)c1cc(NC(=O)Nc2ccc(-c3cn4c(n3)sc3cc(OCCN5CCOCC5)ccc34)cc2)no1 [Quizartinib (AC220)] | 0.802 (inactive)
24 | CC1(C)Oc2cc(N3CCN(C(=O)OCc4ccccc4)CC3)c([N+](=O)[O-])cc2-c2c1cnn2-c1ccc(C(=O)O)cc1 [Lin28-let-7a antagonist 1] | 0.959 (inactive)
25 | S=c1[nH]cnc2nc[nH]c12 [Mercaptopurine (6-MP)] | 2.51 (inactive)
